The values below come from US20200071711, “MODULAR CONSTRUCTION OF SYNTHETIC GENE CIRCUITS IN MAMMALIAN CELLS USING MATHEMATICAL MODELING OF CLOSED LOOP TRANSCRIPTIONAL REPRESSORS” (Tsinghua University, published 2020).

One assay has as its target T1, TALER22 (synthetic, UniProt P14727 SEQ:1-806).
T1 chain: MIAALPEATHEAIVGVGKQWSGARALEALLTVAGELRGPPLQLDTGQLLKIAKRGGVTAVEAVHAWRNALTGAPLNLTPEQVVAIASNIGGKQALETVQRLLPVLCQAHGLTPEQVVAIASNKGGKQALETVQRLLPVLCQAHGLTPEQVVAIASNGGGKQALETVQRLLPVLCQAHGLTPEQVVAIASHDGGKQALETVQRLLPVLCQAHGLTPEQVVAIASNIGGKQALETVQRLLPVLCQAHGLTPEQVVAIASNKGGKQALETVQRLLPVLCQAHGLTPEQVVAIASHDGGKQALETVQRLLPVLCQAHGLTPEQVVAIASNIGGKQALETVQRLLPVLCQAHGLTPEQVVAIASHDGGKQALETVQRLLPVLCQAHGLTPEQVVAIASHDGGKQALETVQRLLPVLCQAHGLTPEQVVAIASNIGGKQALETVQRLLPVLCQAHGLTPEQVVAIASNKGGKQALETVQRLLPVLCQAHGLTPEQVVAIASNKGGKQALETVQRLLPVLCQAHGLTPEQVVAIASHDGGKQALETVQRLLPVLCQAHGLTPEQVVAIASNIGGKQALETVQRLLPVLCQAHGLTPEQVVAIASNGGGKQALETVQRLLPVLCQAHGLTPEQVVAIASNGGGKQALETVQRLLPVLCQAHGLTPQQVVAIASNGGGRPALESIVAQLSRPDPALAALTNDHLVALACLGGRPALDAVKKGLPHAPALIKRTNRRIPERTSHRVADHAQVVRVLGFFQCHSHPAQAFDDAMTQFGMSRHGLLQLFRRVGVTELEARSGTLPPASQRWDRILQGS
Put plainly: cell_activity; HEK293, two sites flanking CMVmini. To be noted: tags: EYFP-2A upstream, SV40 NLS; dsDNA, one strand shown.

For another assay, the target named is T2, TALER23 (synthetic, UniProt P14727 SEQ:1-806).
T2 chain: T1 chain
In words: cell_activity; HEK293, two sites flanking CMVmini. To be noted: tags: EYFP-2A upstream, SV40 NLS; dsDNA, one strand shown.

With TAGTCAGCACCAGGCATTT, in the assay with TALER22, the binding signal was found to be 4.66 fold repression. Consider TCCGGATGCTCCTCTTAAT, for which the binding signal with TALER23 amounted to 2.2 fold repression.
